Compound activity from PubChem BioAssay.
Shown are actives, neighbours in structure and some others; about 3.8% of the full set was active somewhere.
CBFb-RUNX1 inh: qHTS Assay for Compounds Blocking the Interaction Between CBF-beta and RUNX1 for the Treatment of Acute Myeloid Leukemia; AID 1477, 2009; Potency, µM (series often up to 59.8 µM), for inactives: at the highest dose activity, negative = inhibition, actives largely listed as inhibitors; 230,000 tested, under 10 active; AlphaScreen CBFb-His/RUNX1-biotin binding, biochemical; Runt-related transcription factor 1 (Homo sapiens) + Core-binding factor subunit beta …; further: % of control where 0% means no effect
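AlphaScreen proximity signal reports loss of binding between His-tagged CBF-beta and biotin-labelled RUNX1, each at 30 nM. Proteins are pre-associated for 20 minutes, compounds added for 15 minutes, then beads for 90 minutes, all at ambient temperature.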
VDR inhibitor: Inhibitors of the vitamin D receptor (VDR): qHTS | Vitamin D3 receptor (Homo sapiens), P11473 | VDR-SRC2-3 peptide fluorescence polarization, 2 h | Potency, µM, for inactives: max response, negative = inhibition, actives largely listed as inhibitors | actives 0.93% (n = 400,000); further: potency means the concentration at half of the fitted maximal effect; on the % scale 0 is the no-effect control and ±100 the full control effect
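Reagent solutions, kept cold and dark, are dispensed first; compounds are then pinned in at 23 nl, plates briefly spun, and incubated 2 h at ambient temperature. Inhibition of VDR–SRC2-3 peptide binding is read by fluorescence polarization.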
PLK1 PBD block: qHTS for Inhibitors of PLK1-PDB (polo-like kinase 1 - polo-box domain): Primary Screen; Plk1 PBD binding of FITC phosphopeptide, fluorescence polarization; actives 2.8% (n = 360,000); Serine/threonine-protein kinase PLK1 (Homo sapiens), P53350; Potency, µM, without a hit: max response, negative = inhibition, usual class: inhibitors; further: potency means the concentration at half of the fitted maximal effect; series mostly up to about 57 µM; on the % scale 0 is the no-effect control and ±100 the full control effect; nearly all actives have a fitted effect of over 65% in size
hERG WT inh: qHTS for Inhibitors of KCHN2 3.1: Wildtype qHTS; Voltage-gated inwardly rectifying potassium channel KCNH2 (Homo sapiens), Q12809; U2OS, BacMam KCNH2, thallium flux FluxOr; active compounds read low; activity change, % at 1.84 µM; actives 0.37% (n = 340,000); AID 720551, 2013;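 active means maximum activity change below -70%; inconclusive means maximum activity change between -70% and -50%; inactive means maximum activity change above -50%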; further: on the % scale 0 is the no-effect control and ±100 the full control effect
Target sequence (Q12809 whole entry, looked up): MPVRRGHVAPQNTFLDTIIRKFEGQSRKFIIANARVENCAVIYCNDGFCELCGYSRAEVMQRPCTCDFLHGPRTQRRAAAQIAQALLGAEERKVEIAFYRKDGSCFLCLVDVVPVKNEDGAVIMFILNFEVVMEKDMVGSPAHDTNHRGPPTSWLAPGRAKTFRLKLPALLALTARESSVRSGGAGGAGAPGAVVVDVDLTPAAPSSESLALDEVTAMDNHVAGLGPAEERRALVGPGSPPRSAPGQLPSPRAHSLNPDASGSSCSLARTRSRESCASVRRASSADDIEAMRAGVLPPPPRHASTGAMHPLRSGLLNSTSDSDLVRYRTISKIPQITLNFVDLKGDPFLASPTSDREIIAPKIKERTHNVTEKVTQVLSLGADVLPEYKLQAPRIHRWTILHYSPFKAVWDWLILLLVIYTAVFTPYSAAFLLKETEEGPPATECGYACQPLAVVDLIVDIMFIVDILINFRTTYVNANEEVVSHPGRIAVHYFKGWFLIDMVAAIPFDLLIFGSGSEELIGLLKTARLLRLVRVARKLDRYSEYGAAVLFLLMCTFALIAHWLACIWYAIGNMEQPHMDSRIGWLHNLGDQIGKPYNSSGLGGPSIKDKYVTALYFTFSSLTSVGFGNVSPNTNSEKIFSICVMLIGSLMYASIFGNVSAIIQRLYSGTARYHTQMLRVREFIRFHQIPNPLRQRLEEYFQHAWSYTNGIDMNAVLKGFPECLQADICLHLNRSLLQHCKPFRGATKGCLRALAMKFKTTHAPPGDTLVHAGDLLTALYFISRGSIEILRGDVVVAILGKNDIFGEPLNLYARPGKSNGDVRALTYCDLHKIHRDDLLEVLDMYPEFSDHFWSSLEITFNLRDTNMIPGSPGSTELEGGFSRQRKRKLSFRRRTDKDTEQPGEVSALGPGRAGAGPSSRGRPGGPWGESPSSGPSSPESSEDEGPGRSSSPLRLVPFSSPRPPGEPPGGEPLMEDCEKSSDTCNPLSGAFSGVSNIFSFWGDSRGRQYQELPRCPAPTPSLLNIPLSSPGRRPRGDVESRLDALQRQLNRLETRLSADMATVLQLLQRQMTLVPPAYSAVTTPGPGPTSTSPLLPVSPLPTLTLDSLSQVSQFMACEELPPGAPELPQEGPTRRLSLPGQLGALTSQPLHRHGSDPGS
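U2OS cells were transduced with wild-type KCNH2 virus (2.03 x 10^8 / mL) for 4 h at room temperature, then cultured overnight at 37 C. Thallium flux was read with FluxOr dye. Rate constants were normalized to DMSO controls.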
KCNH2 3.1 inh: qHTS for Inhibitors of KCHN2 3.1: Mutant qHTS | U2OS KCNH2 3.1, thallium flux FluxOr; active compounds read low | activity change, % (tested at about 1.8 µM) | actives 0.95% (n = 340,000);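 active means maximum activity change below -70%; inconclusive means maximum activity change from -70% to -50%; inactive means maximum activity change above -50%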;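 further: thallium influx rate constant from kinetic fluorescence after stimulation buffer; on the % scale 0 is the no-effect control and ±100 the full control effect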
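We transduce U2OS cells with the mutant 3.1 virus, culture them overnight, load FluxOr with Red40 quencher for 45 min, then add stimulation buffer and read kinetically for 2 min to derive a normalized rate constant.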
MBNL1 CUG block: qHTS Assay for Inhibitors of MBNL1-poly(CUG) RNA binding; actives 0.036% (n = 280,000); TR-FRET MBNL1-His/biotin-(CUG)12 binding, 665/545 ratio; Potency, µM (series often up to 57.5 µM), inactives show at the highest dose activity change, negative = inhibition, hits mostly inhibitors; active means well fitted inhibition curve with a large enough effect in the signal ratio, with a control signal flat, not every such curve was filed as active; inconclusive means small, poorly fitted or top-dose-only effect, or effect the other way, or a change in a side signal; inactive means no such curve, though single readings can be large or run the other way; the % refers to the signal ratio; further: potency means the concentration at half of the fitted maximal effect; on the % scale 0 is the no-effect control and ±100 the full control effect
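His-tagged MBNL1 binding to biotinylated (CUG)12 RNA was measured by TR-FRET using terbium anti-His antibody (0.055 ng/ul final) and streptavidin-XL665 (5 nM final). Compounds were titrated 92 nM to 58 uM; 60 min at room temperature.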
The depositor's hits bear a star; [ ] = dose if it differs, or a comment. Unless noted, the call rests on the fitted dose curve; in most records, active means well fitted curve in the direction sought with a large enough effect; inconclusive means small, poorly fitted or top-dose-only effect, or another doubt; inactive means no such curve, though single readings can be large; an effect the other way counts as inactive or inconclusive.

How did COCc1nnc(NC(=O)CCCOc2ccccc2OC)s1 do in these assays?
CBFb-RUNX1 inh: -1%; VDR inhibitor: -17%; PLK1 PBD block: 27µM*; hERG WT inh: -5; KCNH2 3.1 inh: -11; MBNL1 CUG block: -5%

Results for CC(C)CCN1C(=O)c2ccc(C(=O)Nc3ccc(Br)cc3C(=O)O)cc2C1=O ?
VDR inhibitor: 79µM*; PLK1 PBD block: inconclusive; hERG WT inh: 1; KCNH2 3.1 inh: 11; MBNL1 CUG block: inconclusive

What do the screens show for `Cc1cccc(CC(=O)NCC(=O)NCc2cc(=O)n(C)c(=O)n2C)c1`?
VDR inhibitor: inconclusive; PLK1 PBD block: 3µM*; hERG WT inh: 5; KCNH2 3.1 inh: -7; MBNL1 CUG block: -7%

Results for CCOc1ccccc1CNC(=O)CCCn1c(=O)c2cccn2c2ccc(F)cc21 ?
VDR inhibitor: 11%

What do the screens show for `CCC(=O)Oc1c(Sc2ccc(Cl)cc2)c(C)nn1-c1ccccc1`?
VDR inhibitor: 79µM*

What do the screens show for `Cc1ccc(NC(=O)C2C(c3ccccc3)C2(Cl)Cl)c(C)c1` (centres undefined)?
CBFb-RUNX1 inh: 11%; VDR inhibitor: inconclusive; PLK1 PBD block: 21µM*; hERG WT inh: -3; KCNH2 3.1 inh: 4; MBNL1 CUG block: -3%

How did O=C(CSc1cn(CC(=O)N2CCCCC2)c2ccccc12)NCC1CCCO1 (centres undefined) do in these assays?
CBFb-RUNX1 inh: 3%; VDR inhibitor: inconclusive; PLK1 PBD block: 27µM*; hERG WT inh: 3; KCNH2 3.1 inh: 13

Results for CN1CCN(Cc2ccc(Sc3ccc(Cl)cc3)c([N+](=O)[O-])c2)CC1 ?
CBFb-RUNX1 inh: -29%; VDR inhibitor: -15%; PLK1 PBD block: -18%; hERG WT inh: -96*; KCNH2 3.1 inh: -90*

How did Cc1cccc(NC(=O)CCc2c(C)nn(-c3ccc(N4CCOCC4)nn3)c2C)c1 do in these assays?
VDR inhibitor: -12%; PLK1 PBD block: -5%; hERG WT inh: -6; KCNH2 3.1 inh: 10; MBNL1 CUG block: 7%

How did CCOC(=O)c1cccc(NC(=O)CCCn2c(C)c3cnn(-c4ccccc4)c(=O)c3c2C)c1 do in these assays?
VDR inhibitor: 6%

Results for CC(C)(C)OC(=O)N1CCC(c2c(C(=O)NCCCN3CCc4ccccc4C3)cnn2-c2ccccc2)CC1 ?
VDR inhibitor: -2%

How did COc1ccc(C(=O)Oc2c(OC)cc(C(=S)N3CCOCC3)cc2OC)cc1OC do in these assays?
VDR inhibitor: inconclusive; PLK1 PBD block: 21µM*; hERG WT inh: 10; KCNH2 3.1 inh: 15; MBNL1 CUG block: 1%

Results for COc1ccccc1C(=O)N/C(=C/c1ccc(Br)cc1)C(=O)N1CCCC1 ?
CBFb-RUNX1 inh: -29%; VDR inhibitor: 7%; PLK1 PBD block: 27µM*; hERG WT inh: 5; KCNH2 3.1 inh: 10

Results for COc1ccc(/C=C\c2onc(C)c2S(=O)(=O)N2CCC(C(=O)Nc3ccc(C)cc3C)CC2)cc1 ?
VDR inhibitor: 12%

Results for CCCCc1nc2c(c3c1C[C@H](C)OC3)CN(S(=O)(=O)CCCC)CC2 ?
CBFb-RUNX1 inh: 4%[13.1 µM]

Results for CCOc1ccccc1NC(=O)c1nn(-c2ccc(OC)cc2)c(=O)c2c1c1ccccc1n2C ?
VDR inhibitor: -1%
